Screening data (PubChem BioAssay)
Only some compounds are listed: those with a hit (about 12% of all), similar ones and a draw of the others.
BAZ2B block – BAZ2B (human) inhibition; Q9UIF8; AlphaScreen BAZ2B-H3K14Ac peptide displacement; Potency, µM (doses to about 114 µM), for the others: top-dose activity change, negative = inhibition, usual class: inhibitors; hit rate 4.4% among 360,000; further: on the % scale 0 is the no-effect control and ±100 the full control effect; nearly all actives have a fitted effect of over 60% in size
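AlphaScreen displacement of biotin-H3(5-23)K14Ac peptide (50 nM final) from BAZ2B (50 nM final) in PBS pH 7.4, 0.01% Tween-20; complex preformed 30 min RT, then compounds (top 110 uM) 30 min RT, beads 20 min dark.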
HP1b binding inh – inhibitors of HP1-beta chromodomain binding to methylated histone tails. P83916. AlphaScreen HP1-beta / biotin-H3K9me3 peptide binding. Potency, µM (titrated, usually from 114 µM), for inactives: at the top dose activity change, negative = inhibition, usual class: inhibitors. hit rate 0.56% among 390,000. AID 540317; further: nearly all actives have a fitted effect of over 70% in size
Target sequence (P83916 whole entry, looked up): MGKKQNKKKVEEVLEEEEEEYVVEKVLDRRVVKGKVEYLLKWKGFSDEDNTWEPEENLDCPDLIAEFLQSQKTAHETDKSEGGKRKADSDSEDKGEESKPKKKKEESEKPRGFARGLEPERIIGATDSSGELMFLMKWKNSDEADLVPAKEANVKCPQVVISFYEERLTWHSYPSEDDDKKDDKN
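Compound inhibition of the preformed complex between 50 nM HP1-beta and 50 nM biotinylated H3K9me3 peptide was read by AlphaScreen. Buffer was PBS pH 7.4 with 0.01% Tween-20. Incubations ran 30 min at room temperature, with 10 ug/mL donor/acceptor beads.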
JMJD2A Tudor inh – blocks the human JMJD2A Tudor domain. Potency, µM (series often up to 114 µM), inactives show at the highest dose activity change, negative = inhibition, most hits filed as inhibitors. O75164. hit rate 4.4% among 390,000. AlphaScreen JMJD2A-Tudor / H3K4me3 peptide binding; further: on the % scale 0 is the no-effect control and ±100 the full control effect; nearly all actives have a fitted effect of over 50% in size
G9a block – inhibitors of human histone lysine methyltransferase G9a. Potency, µM (highest dose often 102 µM), for the others: at the highest dose activity, negative = inhibition, hits mostly inhibitors. Q96KQ7. hit rate 8.8% among 350,000. AID 504332. G9a H3K9 monomethylation, AlphaScreen, 2 h; further: on the % scale 0 is the no-effect control and ±100 the full control effect; nearly all actives have a fitted effect of over 75% in size
Target sequence (Q96KQ7 913-1193 limits assumed): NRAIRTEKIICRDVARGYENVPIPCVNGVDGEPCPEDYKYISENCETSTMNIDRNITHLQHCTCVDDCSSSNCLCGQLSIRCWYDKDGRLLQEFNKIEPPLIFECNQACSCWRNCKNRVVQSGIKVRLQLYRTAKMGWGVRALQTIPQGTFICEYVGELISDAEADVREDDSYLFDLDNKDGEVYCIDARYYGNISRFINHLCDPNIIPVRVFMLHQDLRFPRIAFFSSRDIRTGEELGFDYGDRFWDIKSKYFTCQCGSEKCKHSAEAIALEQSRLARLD
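Step 1: enzyme (final 20 nM) with compound, 15 min RT. Step 2: substrate peptide 500 nM and SAM 20 uM, 2 h RT. Step 3: anti-H3K9me1 antibody and AlphaScreen beads, 10 min, then plate read.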
Sfp PPTase inh – blocks B. subtilis Sfp PPTase activity | Q9F4F7 | Biochemical Sfp PPTase activity, qHTS | Potency, µM, without a hit: largest response in the series, negative = inhibition, hits mostly inhibitors | hit rate 3.5% among 310,000;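 further: the enzyme is Sfp with the accession as filed and its product quenches rhodamine fluorescence; 0% = enzyme reaction without inhibitor and -100% = no enzyme wells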
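Reaction rates are the 30-min fluorescence difference (ex 525, em 598 nm) in wells containing 15 nM Sfp, 5 uM rhodamine-CoA and 12.5 uM BHQ-2-YbbR at pH 7.6 with 10 mM MgCl2.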
PLK1 PBD inh – inhibitors of human PLK1 polo-box domain binding; P53350; Plk1 PBD binding of FITC phosphopeptide, fluorescence polarization; Potency, µM, inactives show max response, negative = inhibition, usual class: inhibitors; hit rate 2.8% among 360,000; further: series mostly up to about 57 µM; on the % scale 0 is the no-effect control and ±100 the full control effect; nearly all actives have a fitted effect of over 65% in size
Starred values were filed as active, the others as inactive; u = inconclusive; x = not tested or not shown; [ ] = another dose, or the depositor's remark. The call rests on the fitted dose curve; in most records, active means well fitted curve in the direction sought with a large enough effect; inconclusive means small, poorly fitted or top-dose-only effect, or another doubt; inactive means no such curve, though single readings can be large; an effect the other way counts as inactive or inconclusive. Potency means the concentration at half of the fitted maximal effect.

SMILES	BAZ2B block	HP1b binding inh	JMJD2A Tudor inh	G9a block	Sfp PPTase inh	PLK1 PBD inh
CCO/N=C1\C(=O)N(c2ccccc2)c2ccccc21	-18%	-1%	-17%	-7%	7%	-3%
Cc1cccc(C)c1NC(=O)CSc1nnc(NC(=O)CN2CCOCC2)s1	u	11%	89µM*	7%[0.0925 µM]	-17%	-7%
O=C(NC1CC(=O)N(c2ccc(F)cc2)C1)C1CCCC1 (centres undefined)	-1%	15%	1%	4%[59 µM]	x	x
CCOC(=O)/C(C#N)=C/c1ccc(-c2ccc(C)cc2)o1	-30%	10%	9%	-13%[59 µM]	x	x
CCCCc1nc2ccccc2c(NC(=O)CNC(C)(C)C)c1CCC	50µM*	-21%	10µM*	8.9µM*	u	-11%
COc1ccc(-n2cnnc2SCC(=O)NC2CCCCC2)cc1	x	13%	-8%	x	x	-9%
CCOC(=O)c1c(NC(=O)CSc2nncs2)sc(C)c1-c1ccccc1	-25%	28%	-24%	u	-19%	1%
OC(CNCC1CCCO1)Cn1c2ccccc2c2ccccc21 (centres undefined)	1%	16%	-10%	u	9%	2%
Nc1nc(-c2ccc([N+](=O)[O-])cc2)cs1	1%	16%	-14%	50µM*	9%	-11%
COCCN1C(=O)CCC1(C)c1nnnn1-c1ccc2c(c1)OCCO2 (centres undefined)	x	x	x	x	x	2%
O=C(CSc1n[nH]c(-c2ccccn2)n1)Nc1cccc(Cl)c1	5µM*	47%	6.3µM*	u	14%	-8%
CC(=O)NS(=O)(=O)c1ccc(NC(=O)c2ccccn2)cc1	50µM*	29%	u	50µM*	-18%	6%
COc1cccc(C(=O)N2CCN(C3CCCCC3)CC2)c1	u	-24%	11µM*	x	-42%	-7%
COc1ccc(-c2ccccc2)cc1NCc1ccc(OC)c(OC)c1	40µM*	u	40µM*	10µM*	u	-7%
CC(C)=CC(=O)Oc1ccc(C(=O)N(C)c2ccccc2I)cc1	x	40%	-14%	x	5%	x
O=C(Nc1ccc(NC(=O)c2ccco2)cc1)c1cnccn1	27%	21%	-12%	10%[59 µM]	4%	-3%
Cc1nc2cnc(Nc3ccccc3)nc2n(CCc2ccccc2)c1=O	x	x	x	4%[0.501 µM]	-11%	x
CC1CCN(CCCn2c(=S)[nH]c3c(sc4ccccc43)c2=O)CC1	-25%	1%	u	8.9µM*	-23%	-8%
Cc1cc(N/N=C/c2ccc(F)cc2)nc(NCc2ccccc2)n1	-34%	-5%	-20%	x	16µM*	7%
N#Cc1ccc2c(=O)n(-c3ccccc3)sc2c1	x	x	x	x	x	3µM*
N#Cc1c(C(F)(F)F)cc(-c2cccs2)nc1SCc1ccccc1F	13%	36%	18%	15%[59 µM]	x	x
NS(=O)(=O)c1cc2c(cc1Cl)NC(CSCc1ccccc1)=NS2(=O)=O	89µM*	15%	0%	-126%[59 µM]	u	-2%
Cc1ccc(S(=O)(=O)c2c(N)n(CCCN(C)C)c3nc4ccccc4nc23)cc1	4%	53%	21%	-9%[12.7 µM]	4%	2%
CCc1ccccc1S(=O)(=O)Cc1ccc(C(=O)N2CCN(c3ccccn3)CC2)o1	-3%	66%	-7%	79µM*	u	-3%
O=C(O)Cn1c(C(=O)Nc2nc(-c3ccccc3Cl)cs2)cc2ccccc21	x	x	x	-27%[12.7 µM]	20%	x
SMILES	BAZ2B block	HP1b binding inh	JMJD2A Tudor inh	G9a block	Sfp PPTase inh	PLK1 PBD inh
CCCc1cc(=O)c2c(O)ccc(OC)c2o1	-17%	4%	-17%	-6%	23%	3%
C/C(=N/Nc1ccc(C(=O)O)cc1)c1ccc2c(c1)Nc1ccccc1S2	x	u	u	x	x	30µM*
C=Cc1c(C)c2cc3[nH]c(cc4nc(cc5nc(cc1[nH]2)C(C)=C5CCC(=O)O)C(CCC(=O)O)=C4C)c(C)c3C=C	40µM*	193%	20µM*	5%[59 µM]	0%	13µM*
O=C1NC(=O)N(Cc2ccccc2F)C1=O	-37%	12%	-14%	22µM*	u	-24%
CCOc1ccc(CNC(=O)Cn2c(=O)c3cccn3c3ccc(F)cc32)cc1OC	-6%	-7%	-26%	0%[59 µM]	x	x
CC(=O)N1CCN(c2ccc(NCc3ccc(C)cc3)cc2)CC1	45µM*	-24%	u	13µM*	40µM*	-9%
Cc1ccc2[nH]c(C(=O)NCCN3CCCC3)cc2c1	-27%	27%	-18%	u	1%	-6%
O=C(O)C(=O)Cc1c[nH]c2ccccc12	u	u	45µM*	25µM*	u	-20%
Cc1c(C(=O)N/N=C/C(C)C)[nH]c2ccc([N+](=O)[O-])cc12	-35%	8%	-20%	24%[59 µM]	3%	-4%
COc1ccc(OC)c(-n2c(=S)[nH]c3cc(C(=O)NCCCN4CCCC4=O)ccc3c2=O)c1	-34%	x	x	28µM*	u	x
Cn1nc(C(=O)Nc2nc3ccccc3[nH]2)c2ccccc2c1=O	-24%	5%	-14%	15%[59 µM]	10%	4%
CCOC(=O)/C=C/C(=O)OCC(=O)Nc1ccc(Cl)cn1	3%	24%	-13%	u	8%	-15%
CC(C)c1ccc(OCC(=O)NCCO)cc1	1%	u	u	13%[59 µM]	-4%	27µM*
Cc1ccc(S(=O)(=O)NCCOc2nc(N(C)C)nc(N(C)C)n2)cc1	-2%	-2%	-10%[11.4 µM]	x	7%	24µM*
NC(=O)c1nc[nH]c1C(=O)Nc1cccc(C(F)(F)F)c1	u	48%	-23%	9%[0.501 µM]	x	5%
CCOc1ccc(C(=O)c2ccc(OC)c(O)c2O)cc1	x	x	x	-46%[2.33 µM]	-52%	x
Cc1cccc(CNc2cc(-c3ccoc3)ncn2)c1	x	x	x	x	14µM*	x
O=C(NCCSc1c[nH]c2ccccc12)c1ccco1	3%	35%	-4%	71µM*	2%	-4%
COCCCNC(=O)C1=CCN(S(=O)(=O)c2ccc(OC)cc2)CC1	-12%	59%	-6%	x	9%	-17%
